Reference: PubChem BioAssay (Tox21)
Records with an inconclusive call do not appear. The source made the active and inactive calls. Unless noted, the call rests on the fitted dose curve; in most records, active means well fitted curve in the direction sought with a large enough effect in the repeat runs; inconclusive means weak or mixed curves; inactive means no such curve, though single readings can be large; an effect the other way counts as inactive or inconclusive.

Assays:
[1] = qHTS assay for small molecules that induce genotoxicity in human embryonic kidney cells expressing luciferase-tagged ATAD5 (AID 651632); further: nearly all actives have a fitted effect of over 15% in size
Summary of the method: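 Increased luciferase signal from ATAD5-tagged reporter cells indicates DNA-damage-driven ATAD5 induction. HEK293T cells are treated for 16 hr at 37C before detection with Amplite.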

[2] = qHTS assay for small molecule agonists of the p53 signaling pathway - cell viability (AID 651633; calls by dose curve;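 further: p53RE-bla HCT reporter cells with a stable beta-lactamase p53 reporter; series mostly up to about 83 µM; nearly all actives have a fitted effect of over 30% in size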)
Summary of the method: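 p53RE-bla cells were treated with compound for 16 hours at 37 C. Cytotoxicity was then measured as CellTiter-Glo luminescence after 30 min at room temperature.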

[3] = qHTS assay for small molecules that induce genotoxicity in human embryonic kidney cells expressing luciferase-tagged ATAD5 - cell viability (AID 651634; calls by dose curve; further: nearly all actives have a fitted effect of over 25% in size)
Summary of the method: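 Cytotoxicity counterscreen in HEK293T cells bearing an ATAD5-luciferase reporter: live-cell protease activity measured by CellTiter-Fluor fluorescence after 15.5 hr compound exposure.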

[4] = qHTS assay for small molecule disruptors of the mitochondrial membrane potential - cell viability (AID 720634; calls by dose curve;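 further: human HepG2 liver cancer cells; series mostly up to about 83 µM; nearly all actives have a fitted effect of over 20% in size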)
Summary of the method: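 After overnight attachment at 37 C, HepG2 cells received compound or DMSO vehicle for 1 hr. Viability is then taken from ATP-driven luminescence following a 30 min room-temperature CellTiter-Glo step.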

[5] = qHTS assay to test for compound auto fluorescence at 590 nm (red) in HepG2 cells (AID 720674)
Summary of the method: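 Fluorescence at 590 nm emission following 540 nm excitation was recorded from HepG2 wells one hour after compound transfer, with DMSO-only wells as vehicle and Rose Bengal sodium equivalency as the scale.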

[6] = qHTS assay to test for compound auto fluorescence at 535 nm (green) in HepG2 cells (AID 720675)
[7] = qHTS assay to test for compound auto fluorescence at 460 nm (blue) in HEK293 cells (AID 720678)
Summary of the method: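 Triamterene serves as the blue fluorophore standard. Compound signal at 405/460 nm is read in HEK293 wells (2,000 cells, 10% dialyzed FBS) after overnight treatment at 37C.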

[8] = qHTS assay to test for compound auto fluorescence at 590 nm (red) in HEK293 cells (AID 720679)
Summary of the method: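 We plated HEK293 cells in 10% dialyzed FBS medium, let them adhere for 4-5 hr, then added 23 nL compound. Overnight at 37C and 5% CO2 preceded fluorescence measurement at 540/590nm.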

[9] = qHTS assay to test for compound auto fluorescence at 535 nm (green) in HEK293 cells (AID 720680)
[10] = qHTS assay to test for compound auto fluorescence at 460 nm (blue) in HEK293 cell free culture (AID 720681)
Summary of the method: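 Compounds were added to cell-free DMEM with 10% FBS and fluorescence read directly. The blue channel used 405 nm excitation and 460 nm emission, with triamterene as the reference fluorophore.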

[11] = qHTS assay to test for compound auto fluorescence at 535 nm (green) in HEK293 cell free culture (AID 720682)
Summary of the method: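 Green-channel intensity (Ex/Em 485/535 nm) was recorded from compound-treated wells containing only DMEM with 10% FBS. Fluorescein provided the equivalency standard.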

[12] = qHTS assay to test for compound auto fluorescence at 590 nm (red) in HEK293 cell free culture (AID 720683)
Summary of the method: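 Cell-free wells of DMEM with 10% FBS received compound, and intrinsic fluorescence was read at excitation/emission 540/590 nm. Values expressed as equivalence to Rose Bengal sodium.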

[13] = qHTS assay to test for compound auto fluorescence at 590 nm (red) in HepG2 cell free culture (AID 720684)
Summary of the method: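 Compound was pinned into wells holding MEM with 10% FBS and no cells, and red fluorescence was read at Ex/Em 540/590 nm. Signal is expressed as auto fluorescence equivalency relative to Rose Bengal sodium.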

[14] = qHTS assay to test for compound auto fluorescence at 460 nm (blue) in HepG2 cell free culture (AID 720685)
Summary of the method: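 Compound (23 nL) or DMSO pinned into cell-free MEM with 10% FBS; blue fluorescence read at 405/460 nm excitation/emission, expressed as auto-fluorescence equivalency to triamterene.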

[15] = qHTS assay to test for compound auto fluorescence at 535 nm (green) in HepG2 cell free culture (AID 720686)
[16] = qHTS assay to test for compound auto fluorescence at 460 nm (blue) in HepG2 cells (AID 720687)
Summary of the method: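 HepG2 cells in MEM with 10% FBS, attached overnight at 37 C, were exposed to compound or DMSO for 1 hr at 37 C, 5% CO2. Blue fluorescence was read at 405/460 nm, with triamterene as reference fluorophore.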

[17] = molecular target: Glucocorticoid receptor (Homo sapiens) (UniProt P04150); test: qHTS assay to identify small molecule agonists of the glucocorticoid receptor (GR) signaling pathway (AID 720691; active means well fitted activation curve with a large enough effect in the signal ratio in the repeat runs, not every such curve was filed as active; the % refers to the signal ratio)
Glucocorticoid receptor (Homo sapiens), sequence (P04150 whole entry, looked up): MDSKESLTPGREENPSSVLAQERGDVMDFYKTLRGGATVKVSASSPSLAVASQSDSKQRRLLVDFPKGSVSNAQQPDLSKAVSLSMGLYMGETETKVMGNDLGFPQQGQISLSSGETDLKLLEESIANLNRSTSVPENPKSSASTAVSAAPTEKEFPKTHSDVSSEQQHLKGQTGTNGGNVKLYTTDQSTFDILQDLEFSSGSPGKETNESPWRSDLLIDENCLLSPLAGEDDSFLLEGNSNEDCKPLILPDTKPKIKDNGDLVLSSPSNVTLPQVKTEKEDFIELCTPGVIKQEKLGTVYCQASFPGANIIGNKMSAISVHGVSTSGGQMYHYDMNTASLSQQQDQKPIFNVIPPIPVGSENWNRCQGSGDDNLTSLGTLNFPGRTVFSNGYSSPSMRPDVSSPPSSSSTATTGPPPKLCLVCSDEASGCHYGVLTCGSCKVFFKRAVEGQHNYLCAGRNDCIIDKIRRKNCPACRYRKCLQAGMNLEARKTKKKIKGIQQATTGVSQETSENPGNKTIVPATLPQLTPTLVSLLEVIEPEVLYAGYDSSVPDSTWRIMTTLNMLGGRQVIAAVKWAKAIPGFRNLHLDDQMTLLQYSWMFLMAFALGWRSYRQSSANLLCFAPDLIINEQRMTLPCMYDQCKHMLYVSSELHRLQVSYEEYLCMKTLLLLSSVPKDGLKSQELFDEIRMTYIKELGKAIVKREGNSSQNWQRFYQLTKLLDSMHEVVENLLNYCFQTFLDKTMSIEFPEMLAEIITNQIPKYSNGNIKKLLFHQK
Summary of the method: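 Agonist mode in a HeLa line carrying a GRE-controlled beta-lactamase reporter. Compounds act for 18 h at 37 C before a 2 h room-temperature FRET substrate step and fluorescence reading.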

[18] = qHTS assay for small molecule disruptors of the mitochondrial membrane potential (AID 720635)
Summary of the method: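 HepG2 cells exposed to compound 1 hr at 37C, then Mito-MPS dye 30 min. Ratio read of aggregate (540/590 nm) versus monomer (490/535 nm) fluorescence.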

[19] = molecular target: Glucocorticoid receptor (Homo sapiens) (UniProt P04150); test: qHTS assay to identify small molecule antagonists of the glucocorticoid receptor (GR) signaling pathway (AID 720692; active means well fitted inhibition curve with a large enough effect in the signal ratio in the repeat runs, not every such curve was filed as active; the % refers to the signal ratio)
Summary of the method: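 Cells plated, rested 4 h at 37 C/5% CO2; compounds in DMSO pin-transferred; dexamethasone added to 5 nM final; 18 h at 37 C; B/G FRET substrate added, 2 h room temperature; fluorescence measured.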

Measured: Potency

COc1ccc(CCO)cc1
not listed: [18] | [19]
inactive: all other assays above

CC(C)CO
inactive: all assays above

O=Cc1ccccc1Cl
not listed: [5] | [19]
inactive: all other assays above

O=C(O)CNC(=O)CNC(=O)CNC(=O)CSC(=O)c1ccccc1
not listed: [8]
inactive: all other assays above

CO[C@@]1(NC(=O)Cc2cccs2)C(=O)N2C(C(=O)O)=C(COC(N)=O)CS[C@@H]21
not listed: [17] | [19]
inactive: all other assays above

Cc1c(Cl)cccc1Cl
not listed: [10] | [18]
inactive: all other assays above

Cc1ccc(C(=O)O)cc1[N+](=O)[O-]
not listed: [17] | [19]
inactive: all other assays above

COP(=O)(O)OP(=O)(O)OC
not listed: [5] | [19]
inactive: all other assays above

CC(=O)CCC1=C(C)CCCC1(C)C
not listed: [8] | [10] | [19]
inactive: all other assays above

C=C(C)[C@@H]1CC=C(C)C(=O)C1
not listed: [18]
inactive: all other assays above

C=C(C)C1CC=C(C)C(=O)C1 (stereo unspecified)
not listed: [18]
inactive: all other assays above

CCCC(=O)OC/C=C(\C)CCC=C(C)C
not listed: [8] | [18] | [19]
inactive: all other assays above

CC(S)C(C)S (stereo unspecified)
not listed: [8]
inactive: all other assays above

C=Cc1ccc(C(C)(C)C)cc1
not listed: [8] | [17] | [18] | [19]
inactive: all other assays above

CCCC(=O)OCCC(C)CCC=C(C)C (stereo unspecified)
not listed: [5] | [17] | [19]
inactive: all other assays above
